{"source": "PubChem BioAssay", "note": "A number with no mark means an inactive call. Calls of active or inactive are those of the source.", "data": [{"test": "S. cerevisiae growth modulation with rapamycin, primary screen, strain BY4716, OD600, 96 h (AID 1091); note: test concentration not given here", "conditions": "higher = more signal, called active from +8 up or from −8 down", "values": [{"smiles": "C[C@@]1([C@@H](NS(=O)(=O)c2cccc3cccnc23)c2ccc(-c3ccccc3)cc2)C[C@H]1C1CCCCC1", "z-score": 1.41}, {"smiles": "O=C1O[C@H](c2ccccc2)[C@H](c2ccccc2)N2[C@H]1[C@@H](C(=O)N1CCN(c3ncccn3)CC1)[C@]1(C(=O)Nc3ccc(C#CC4(O)CCCCCC4)cc31)[C@H]2c1ccc(O)cc1", "z-score": 1.21}, {"smiles": "C=CCC(OC(C)=O)[C@@H]1[C@@H](N(Cc2ccc(-c3ccccc3)cc2)C(=O)Cc2ccc(OC)cc2)c2cc(OCCCO)ccc2N1C(=O)c1ccc2ccccc2c1", "note": "(stereo partly drawn)", "z-score": -0.193}, {"smiles": "O=C(NC1CC1)[C@@H]1c2ccccc2C(=O)N(C2CCCCC2)[C@H]1c1ccc(CO)cc1", "z-score": 0.0861}, {"smiles": "COC(=O)[C@@]1(Cc2ccccc2)[C@H]2c3cc(C(=O)N(C)C)n(Cc4nc5ccccc5[nH]4)c3C[C@H]2CN1C(=O)c1ccccc1", "z-score": -0.678}, {"smiles": "C=CCOC(=O)[C@@H]1[C@H]2C(=O)O[C@H](c3ccccc3)[C@H](c3ccccc3)N2[C@H](c2ccc(OCCOC(=O)[C@@H]3C[C@@H]4C(=O)N[C@@H](CC(C)C)C(=O)N4[C@@H]3c3ccc(O)cc3)cc2)[C@@]12C(=O)Nc1ccc(I)cc12", "z-score": "18.2 (active)"}, {"smiles": "COCCOC(=O)N1C(=O)[C@@]2(c3cc(C#CCNC(N)=O)ccc31)[C@H](C(N)=O)[C@H]1C(=O)O[C@H](c3ccccc3)[C@H](c3ccccc3)N1[C@@H]2c1ccc(O)cc1", "z-score": 0.449}, {"smiles": "C=CCNC(=O)[C@H]1[C@@H]2C(=O)O[C@@H](c3ccccc3)[C@@H](c3ccccc3)N2[C@@H](c2ccc(OCCO)cc2)[C@]12C(=O)Nc1ccc(C#Cc3ccc(OC)cc3)cc12", "z-score": 5.57}]}]}
